Some test systems named below: SK-MEL-2 melanoma; EKVX NSCLC; SN12C renal; UO-31 renal; TK-10 renal; ACHN renal; CAKI-1 renal; A498 renal; CCRF-CEM leukemia; MOLT-4 leukemia.
Common to all, as to experiment: NCI-60 one-dose screen, 48 h (100 = growth as untreated, 0 = no growth, -100 = all killed)
What all share (conditions): 10 µM unless noted

SMILES strings stand for the structures. About 83,000 compounds went through this panel and 20% of them were active in at least one assay; those are over-represented in the sample as a whole.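 Values shown are percent growth following 48 h exposure of cells in 96-well plates to a single concentration of compound; below 10 was considered active.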 Values without a mark were called inactive. Activity calls are given as the source filed them.

As to `Cc1ccccc1[C@H]1C(C(=O)c2ccc(Cl)cc2)C2(N[C@@H]1c1ccccc1)C(=O)Nc1ccc(Br)cc12` (stereo not given in full), the growth was -11.2% (active) in the experiment with SK-MEL-2 melanoma; 26.4% in the experiment on EKVX NSCLC; -82.1% (active) in the experiment on SN12C renal; 14.1% in the experiment with UO-31 renal; 41.6% in the experiment with TK-10 renal; 7.11% (active) with ACHN renal. In addition, the growth in the experiment on CAKI-1 renal was 23%; with A498 renal, 44.3%; in the experiment on CCRF-CEM leukemia, 5.11% (active); with MOLT-4 leukemia, -2.55% (active).
Take `COc1cc(NC(=O)c2cccc(C3CCc4c(cc(OC)c(OC)c4OC)O3)c2)cc(OC)c1OC` (stereo not given): the growth with SK-MEL-2 melanoma was -1.8% (active); in the experiment on EKVX NSCLC it was 35.3%; in the experiment on SN12C renal, 13.2%; in the experiment on UO-31 renal it was 3.46% (active); in the experiment on TK-10 renal, 56.6%; in the experiment on ACHN renal, 17.3%. In addition, the growth in the experiment with CAKI-1 renal is 14.8%; in the experiment with A498 renal, 112%; with CCRF-CEM leukemia, 18.1%; in the experiment on MOLT-4 leukemia, 11.8%.
Consider `CNC(=O)c1cc(Oc2ccc3nc(NC(=O)Nc4cccc(OC(F)(F)F)c4)sc3c2)ccn1`, for which the growth in the experiment with SK-MEL-2 melanoma is -20.5% (active); with EKVX NSCLC it was 42.8%; in the experiment with SN12C renal, 23.4%; in the experiment on UO-31 renal it was 14.5%; in the experiment on TK-10 renal, -33.7% (active); with ACHN renal, -2.02% (active). Also, the growth is -8.87% (active) in the experiment on CAKI-1 renal, 8.49% (active) with A498 renal, 52.9% in the experiment on CCRF-CEM leukemia and 50.9% in the experiment on MOLT-4 leukemia.
`CC1(C)CC[C@]2(C(=O)O)CC[C@]3(C)C(=CCC4[C@@]5(C)C[C@@H](O)[C@@H]6OC(c7ccc(F)cc7)OC[C@@]6(C)C5CC[C@]43C)C2C1` (stereo not given in full): the growth with SK-MEL-2 melanoma is 18.1%; with EKVX NSCLC it was 20.5%; in the experiment with SN12C renal it was 31.8%; in the experiment with UO-31 renal, 25.6%; in the experiment on TK-10 renal it was 26.9%; in the experiment on ACHN renal, 13.3%. The growth in the experiment with CAKI-1 renal was 33.6%; in the experiment with A498 renal, 46.8%; in the experiment with CCRF-CEM leukemia, 14.6%; in the experiment on MOLT-4 leukemia, 8.69% (active).
On to `Cn1nc(C(F)(F)F)cc1-c1cc(Cl)c(COc2ccc(Cl)cc2)c(-c2ccc(Cl)c(C(F)(F)F)c2)c1O`, for which the growth in the experiment with SK-MEL-2 melanoma was -81.6% (active); in the experiment with EKVX NSCLC, -2.8% (active); in the experiment with SN12C renal, -51.4% (active); with UO-31 renal it was -48.4% (active); with TK-10 renal, 3.16% (active); in the experiment on ACHN renal it was -5.03% (active). Besides, the growth with CAKI-1 renal was -15.9% (active); with A498 renal, -11.9% (active); in the experiment with CCRF-CEM leukemia it was -34.3% (active); with MOLT-4 leukemia it was -23.1% (active).
For the compound `CC(=O)Nc1ccc(-c2nc3cc(-c4ccc(O)cc4)ccc3n2C)cc1`, the growth in the experiment on SK-MEL-2 melanoma is 84.1%; in the experiment with EKVX NSCLC, 56.3%; in the experiment on SN12C renal, 40.1%; in the experiment with UO-31 renal, 30.8%; in the experiment with TK-10 renal, 79%; with ACHN renal, 50.3%. In addition, the growth in the experiment on CAKI-1 renal is 34.6%; in the experiment with A498 renal, 72.4%; in the experiment with CCRF-CEM leukemia, 43.8%; in the experiment with MOLT-4 leukemia it was 13.9%.
For the compound `Brc1ccc(N/N=C/c2c[nH]c3ccc(Br)cc23)nc1`, the growth in the experiment on SK-MEL-2 melanoma is -57% (active); in the experiment on EKVX NSCLC, -11.8% (active); in the experiment on SN12C renal, -22.6% (active); in the experiment on UO-31 renal it was -18.7% (active); in the experiment on TK-10 renal, -16.8% (active); with ACHN renal, -22.8% (active). Also, the growth is -24.4% (active) in the experiment on CAKI-1 renal, -21.3% (active) in the experiment with A498 renal, -37.7% (active) with CCRF-CEM leukemia and -35% (active) in the experiment with MOLT-4 leukemia.
Take `O=C(c1ccc(OCCN2CCOCC2)cc1)C1[C@H](c2ccc(Cl)cc2)[C@@H](c2ccccc2)NC12C(=O)Nc1ccc(Cl)cc12` (stereo not given in full): the growth in the experiment on SK-MEL-2 melanoma was 35%; in the experiment with EKVX NSCLC, 23.1%; with SN12C renal, 13.5%; in the experiment with UO-31 renal, 19.1%; with TK-10 renal it was 49.7%; in the experiment with ACHN renal it was 9.92% (active). In addition, the growth was 14.8% in the experiment on CAKI-1 renal, 88% in the experiment on A498 renal, 31% with CCRF-CEM leukemia and -28.2% (active) in the experiment with MOLT-4 leukemia.
Take `Cc1sc2c(c1C)C(c1ccc(Cl)cc1)=N[C@@H](CC(=O)NCCCCCNC(=O)COc1ccc(C3CCC(=O)NC3=O)cc1)c1nnc(C)n1-2` (stereo not given in full): the growth with SK-MEL-2 melanoma is 13.4%; in the experiment with EKVX NSCLC it was 29.5%; in the experiment with SN12C renal, 18.7%; in the experiment with UO-31 renal, 27.8%; with TK-10 renal it was 5.57% (active); in the experiment on ACHN renal it was 44%. In addition, the growth was 16.4% with CAKI-1 renal, 48.4% in the experiment on A498 renal, 49.2% in the experiment on CCRF-CEM leukemia and 16.4% in the experiment with MOLT-4 leukemia.
As for `N#Cc1c(-c2ccc(Br)cc2)nc2n[nH]c(-c3ccc(Br)cc3)c2c1-c1ccc(C(F)(F)F)cc1`, the growth in the experiment with SK-MEL-2 melanoma was -37.7% (active); with EKVX NSCLC, 5.95% (active); in the experiment with SN12C renal, 19.2%; with UO-31 renal, 11.9%; in the experiment with TK-10 renal, 70%; in the experiment on ACHN renal it was 13.1%. Further, the growth with CAKI-1 renal was 2.69% (active); in the experiment on A498 renal, 92.3%; in the experiment on CCRF-CEM leukemia, 13.9%; with MOLT-4 leukemia, 4.06% (active).
In the case of `C=C1CC[C@@H]2[C@]3(C)COC(c4cn[nH]c4-c4cccc(Br)c4)O[C@@H]3CC[C@@]2(C)[C@@H]1C/C=C1/C(=O)OCC1O` (stereo not given in full), the growth in the experiment with SK-MEL-2 melanoma was -69.8% (active); in the experiment with EKVX NSCLC, -62.3% (active); with SN12C renal, -77.7% (active); with UO-31 renal, -100% (active); in the experiment with TK-10 renal, -59.7% (active); with ACHN renal, -100% (active). Further, the growth with CAKI-1 renal was -39.3% (active); in the experiment on A498 renal, -93.7% (active); in the experiment on CCRF-CEM leukemia it was -15.6% (active); in the experiment with MOLT-4 leukemia it was 12.2%.
Turning to `CC(=O)/C=C/c1cccc2c1C(=O)NC(C)(c1cc3cc(Br)ccc3oc1=O)N2` (stereo not given), the growth with SK-MEL-2 melanoma was -0.79% (active); with EKVX NSCLC, 34.3%; in the experiment on SN12C renal it was 12.7%; with UO-31 renal, 22%; with TK-10 renal, 58.6%; in the experiment with ACHN renal it was 22.7%. In addition, the growth was 21.3% with CAKI-1 renal, 104% in the experiment on A498 renal, 0.825% (active) with CCRF-CEM leukemia and -6.34% (active) with MOLT-4 leukemia.
For `CN(C)c1nc(NCCNS(=O)(=O)c2ccc(C(=O)/C=C/c3ccc(F)cc3)cc2)nc(Nc2ccc(F)cc2)n1`, the growth is -90.2% (active) in the experiment on SK-MEL-2 melanoma; -49% (active) with EKVX NSCLC; -99.8% (active) in the experiment with SN12C renal; -49.1% (active) with UO-31 renal; -41.4% (active) with TK-10 renal; -81.2% (active) in the experiment with ACHN renal. Further, the growth with CAKI-1 renal was -51.9% (active); with A498 renal, 9.88% (active); in the experiment with CCRF-CEM leukemia, 4.06% (active); with MOLT-4 leukemia it was -17.2% (active).

The values above are taken from PubChem BioAssay (NCI).
